The supplement of paper PMC13380429
Unmarked numbers belong to inactive results.

Each compound was assayed on Vero E6 infected with SARS-CoV-2 (assay: SARS-CoV-2 infection rate relative to infected DMSO; higher = more infection, active = 60 or less). Conditions: 24 h.

Structure (SMILES)	SARS-CoV-2 infection rate [%]
CN[C@@H]1[C@@H](O[C@H]2O[C@H](CO)[C@@H](N)[C@H](O)[C@H]2O)O[C@H]2C[C@@H](N)[C@@H](O[C@H]3[C@H](O)[C@@H](O)[C@H](N)C[C@@H]3N)O[C@@H]2[C@@H]1O [apramycin] (10 µM)	98
NCCCC[C@H](N[C@@H](CCc1ccccc1)C(=O)O)C(=O)N1CCC[C@H]1C(=O)O [lisinopril] (10 µM)	100
COc1ncc(-c2ccc3nccc(-c4ccnnc4)c3c2)cc1NS(=O)(=O)c1ccc(F)cc1F (0.833333 µM)	110
CCCC(=O)O[C@]1(C(=O)CCl)[C@@H](C)C[C@H]2[C@@H]3CCC4=CC(=O)C=C[C@]4(C)[C@@]3(F)C(=O)C[C@@]21C [clobetasone-butyrate] (10 µM)	96
CCNC(=O)NS(=O)(=O)c1sc(CC(C)C)cc1-c1ccc(Cn2c(-c3ccccc3)nc(OC)c2C=O)cc1 (10 µM)	97
Oc1ccnc2cc(Cl)ccc12 [chloroxoquinoline] (10 µM)	99.5
CS(=O)(=O)c1ccc(-c2cn3ccccc3n2)cc1 [zolimidine] (10 µM)	85
Cc1ccc2c(N3CCN(CCc4cccc(N5CCNC5=O)c4)CC3)cccc2n1 (10 µM)	84
Cc1ccc(S(=O)(=O)OCC(=O)Nc2ccc(C(=O)O)c(O)c2)cc1 [STAT3-inhibitor-VI] (10 µM)	110
CC[C@]1(O)C[C@@H]2CN(CCc3c([nH]c4ccccc34)[C@@](C(=O)OC)(c3cc4c(cc3OC)N(C)[C@H]3[C@@](O)(C(=O)OC)[C@H](OC(C)=O)[C@]5(CC)C=CCN6CC[C@]43[C@@H]65)C2)C1 [Vinblastine (sulfate)] (0.833333 µM)	102
Cc1cc([N+](=O)[O-])ccc1NS(=O)(=O)c1cc(Cl)ccc1Cl (0.833333 µM)	101
CN[C@@H](C)CC1CCCCC1 [propylhexedrine] (10 µM)	110
CCCCc1nc(-c2ccc(OCCCN(CC)CC)cc2)cn1-c1ccc(Oc2ccc(Cl)cc2)cc1 [azeliragon] (0.833333 µM)	93
CC(Cc1cccc(C(F)(F)F)c1)NCCOC(=O)c1ccccc1 (stereo not drawn) [benfluorex] (10 µM)	104
O[C@@H]1CCCC[C@H]1N1CCC(c2ccccc2)CC1 (racemic) [vesamicol] (10 µM)	98.5
CCC(=O)NCC[C@@H]1CCc2ccc3c(c21)CCO3 [ramelteon] (10 µM)	114
CCCC(C)C1(CC)C(=O)NC(=O)NC1=O (stereo not drawn) [pentobarbital] (10 µM)	100
Cc1noc(-c2ccc(-c3ccc(CC(=O)O)cc3)cc2)c1NC(=O)O[C@H](C)c1ccccc1 (0.833333 µM)	112
CCCNCCc1ccc(NS(=O)(=O)c2ccc(OC(F)(F)F)cc2)cc1 (10 µM)	110
CCN1CCN(C(=O)N[C@@H](C(=O)N[C@@H]2C(=O)N3C(C(=O)O)=C(CSc4nnnn4C)CS[C@H]23)c2ccc(O)cc2)C(=O)C1=O [cefoperazone] (10 µM)	104
O=C(/C=C\n1cnc(-c2cc(C(F)(F)F)cc(C(F)(F)F)c2)n1)N1CC(F)(F)C1 (10 µM)	116
Nc1ccn(C[C@@H](CO)OCP(=O)(O)O)c(=O)n1 [cidofovir] (10 µM)	108
NCc1c[nH]c(=S)n1[C@H]1CCc2c(F)cc(F)cc2C1 [nepicastat] (10 µM)	104
